Sampled rows, rich in hits. Any-hit rate of the full collection: about 4.1%.
hgDAF-12 ag: agonists of H. glycines DAF-12 nuclear receptor; HEK293 GAL4-hgDAF12 UAS-luciferase reporter, agonist luminescence; normalized to butyrate control; AID 687014; 370,000 tested, 1.8% active; activation, % at 6.8 µM;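 active = activation above a cutoff set at the mean of all screened compounds plus 3 SD, cut at about 10% in these data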;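 also: 0% = DMSO wells and 100% = sodium butyrate wells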
ssDAF12 agonist: S. stercoralis DAF-12 activation, primary screen | HEK293 ssDAF-12/GRIP1 lit1-tk-luc reporter, luminescence; % of 3 µM dafachronic acid response | activation, % at 6.8 µM | 370,000 tested, 1% active | AID 652126;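 active = activation above the mean over all tested compounds plus 3 SD, cut at about 0.9% in these data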;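 also: 0% = DMSO-only wells and 100% = 3 µM delta7-dafachronic acid wells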
DAX1 inh-1: inhibitors of DAX1 repression of SF-1 activated StAR promoter; 370,000 tested, 1.1% active; AID 652010; HEK293T StAR-luciferase reporter, SF-1/DAX-1 repression relief; inhibition, % at 6.8 µM;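 active = inhibition above the mean over all tested compounds plus 3 SD, cut at about 3.6% in these data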;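 also: 0% = DAX-1 cells with DMSO and 100% = cells lacking DAX-1 with DMSO; higher inhibition means more luminescence from relief of DAX-1 repression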
hcDAF12 agonist: H. contortus DAF-12 activation, primary screen; HEK293 hcDAF-12 lit1-tk-luc reporter, luminescence; 0% DMSO, 100% Δ7-dafachronic acid; activation, % at 6.8 µM; 370,000 tested, 1.4% active; AID 652067;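 active = activation above the mean of all tested compounds plus 3 SD, cut at about 5.5% in these data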;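 also: 100% = response to 3 µM Δ7-dafachronic acid high control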
DAX1 inh-2: inhibitors of human orphan nuclear receptor DAX1 (NR0B1); P51843; HEK293 Gal4-DAX1 luciferase reporter, luminescence; inhibition, % at 6.75 µM; 340,000 tested, 0.99% active; AID 504766;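 active = inhibition above the mean over all tested compounds plus 3 SD, cut at about 4.2% in these data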;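 also: 0% = DAX1-transfected cells with DMSO and 100% = empty-vector control cells with DMSO; inhibition shows as a rise in luminescence from relieved DAX1 repression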
Target sequence (P51843 207-470 limits assumed): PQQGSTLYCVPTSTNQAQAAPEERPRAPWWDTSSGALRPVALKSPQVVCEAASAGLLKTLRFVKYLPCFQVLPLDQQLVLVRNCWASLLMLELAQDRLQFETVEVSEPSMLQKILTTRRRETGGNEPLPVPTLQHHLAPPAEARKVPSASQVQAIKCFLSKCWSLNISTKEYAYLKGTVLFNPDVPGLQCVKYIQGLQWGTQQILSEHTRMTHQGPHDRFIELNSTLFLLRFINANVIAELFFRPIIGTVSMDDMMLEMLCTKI
DAX1 inh confirm: NR0B1 (human) inhibition, confirmation; shares compounds with DAX1 inh-1; HEK293T StAR-promoter luciferase reporter, SF-1/DAX-1 repression; inhibition, % at 6.8 µM; 2,400 tested, 87% active;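 active = inhibition above the average of every tested compound plus 3 SD, cut at about 3.8% in these data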;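 also: 0% = DAX-1 cells with DMSO and 100% = no DAX-1 control cells with DMSO; active compounds raise luminescence by relieving repression of the StAR reporter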
Target sequence (P51843 whole entry, looked up): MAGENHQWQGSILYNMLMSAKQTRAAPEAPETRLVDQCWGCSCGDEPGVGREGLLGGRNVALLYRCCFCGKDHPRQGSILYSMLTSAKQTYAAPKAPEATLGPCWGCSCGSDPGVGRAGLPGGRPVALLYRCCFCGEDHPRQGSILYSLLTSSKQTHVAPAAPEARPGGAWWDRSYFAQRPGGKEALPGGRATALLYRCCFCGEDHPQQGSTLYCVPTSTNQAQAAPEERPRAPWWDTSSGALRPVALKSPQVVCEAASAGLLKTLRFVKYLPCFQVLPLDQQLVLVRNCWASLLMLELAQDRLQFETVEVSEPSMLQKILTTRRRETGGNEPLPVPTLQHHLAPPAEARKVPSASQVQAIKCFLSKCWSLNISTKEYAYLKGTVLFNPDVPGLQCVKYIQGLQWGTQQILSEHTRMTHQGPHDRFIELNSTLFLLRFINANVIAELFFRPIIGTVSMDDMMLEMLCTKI
SF1 AF2mut Luc: nonselective inhibitor or artifact in SF-1 mutant DAX1 counter-screen. shares compounds with DAX1 inh-1. HEK293 StAR-luciferase, SF-1 AF2 mutant, luminescence. inhibition, % at 6.8 µM. 2,400 tested, 78% active;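 active = inhibition above the mean of all tested compounds plus 3 SD, cut at about 3% in these data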;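 also: 0% = DAX-1 transfected cells with DMSO and 100% = cells without DAX-1 with DMSO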
LXR ag: LXR-beta agonism as hcDAF-12 counter-screen; shares compounds with hcDAF12 agonist; HEK293 Gal4-LXR tk-luc reporter, luminescence, 24 h; normalized: DMSO 0%, positive control 100%; activation, % at 6.8 µM; 3,400 tested, under 10 active; AID 743027;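 active = mean percent activation of the reporter above a cutoff set as the average over tested compounds plus their standard deviation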
hcDAF12 ag: confirmation of H. contortus DAF-12 agonists; shares compounds with hcDAF12 agonist; HEK293 hcDAF-12 lit1-tk-luc reporter, luminescence; % of Δ7-dafachronic acid response; activation, % at 6.8 µM; 3,400 tested, 61% active; AID 743032;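 active = mean activation across triplicate tests above the threshold derived from the earlier primary screen, cut at about 5.5% in these data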;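 also: 0% = DMSO only wells and 100% = 3 µM Δ7-dafachronic acid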
hgDAF12 ag: hgDAF-12 agonism, confirmation assay. shares compounds with hgDAF-12 ag. HEK293 GAL4-hgDAF12 luciferase reporter, agonist mode; percent of butyrate response. 3,300 tested, 80% active. activation, % at 6.8 µM. AID 743050;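 active = mean activation over triplicate wells above the hit cutoff derived from the earlier primary screen, cut at about 11% in these data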;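 also: 0% = DMSO low control and 100% = 2 mM sodium butyrate high control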
LXRb DAF12 ctr: counter-screen for DAF-12 agonists: agonists of human LXR-beta; shares compounds with hgDAF-12 ag; HEK293 Gal4-LXR luciferase reporter, 24 h; activation, % at 6.8 µM; 3,300 tested, under 10 active;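 active = mean activation of the triplicate above a set limit carried over from the primary screen, none filed active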
The depositor's hits bear a star; nt = no result shown.

SMILES	hgDAF-12 ag	ssDAF12 agonist	DAX1 inh-1	hcDAF12 agonist	DAX1 inh-2	DAX1 inh confirm	SF1 AF2mut Luc	others
Fc1ccccc1CN1Cc2ccccc2-n2nncc2C1	0.8	-0.7	-1.1	3.0	-0.7	nt	nt
CCC(=Nc1ccc(OC)cc1OC)c1c(O)n(C)c(=O)n(C)c1=O	-1.6	-1.4	-1.7	-0.8	-0.3	nt	nt
COC(=O)C1=C[C@H]([C@@H](C)[C@H](OC)c2ccccc2Br)[C@@H]2[C@H]1c1ccccc1N2C	-0.7	-1.1	-0.6	-1.2	nt	nt	nt
Nc1ccccc1C(=O)OCCc1ccccc1	23.5*	0.3	5.6*	10.8*	1.4	12.8*	4.1*	LXR ag=1.8;hcDAF12 ag=9.7*;hgDAF12 ag=14.6*;LXRb DAF12 ctr=1.1
CC1CCN(CC(=O)c2ccc3c(c2)OCCO3)CC1	16.8*	0.2	8.0*	8.9*	3.1	14.3*	8.6*	LXR ag=1.6;hcDAF12 ag=8.3*;hgDAF12 ag=16.1*;LXRb DAF12 ctr=0.9
c1ccc2sc(NC3=NCCN3)nc2c1	6.8	0.4	1.2	9.3*	2.0	nt	nt	LXR ag=0.6;hcDAF12 ag=7.2*
O=Cc1c(C(=O)O)n(Cc2ccccc2F)c2ccccc12	0.4	0.1	0.1	7.9*	1.1	nt	nt	LXR ag=-0.2;hcDAF12 ag=4.7
NS(=O)(=O)OC(CCc1ccccc1)C(Cl)(Cl)Cl (configuration not stated)	-0.1	-1.6	0.0	-1.9	-0.7	nt	nt
Cc1ccc(N)c(C(=O)c2ccc(Br)cc2)c1	6.1	-1.1	-0.5	-0.3	0.9	nt	nt
O=C(c1ccc(F)cc1Cl)N1CCC2(CC1)OCCO2	0.4	-1.4	0.4	-1.4	-0.2	nt	nt
COc1ccccc1N(CC(=O)NC1CCCCC1)C(=O)c1cnn(C(C)C)c1	0.3	1.3*	-0.4	3.0	0.2	nt	nt
C/C=C1\NC(=O)[C@H](C)NC(=O)[C@@H](NC(=O)[C@H](Cc2ccc(O)cc2)NC(=O)[C@@H](NC(=O)/C(C)=C/C)C(C)C)[C@@H](C)OC(=O)[C@H](CCCc2ccc(O)cc2)NC(=O)[C@@H](CCC(=O)O)NC1=O	-1.7	-1.6	-1.1	-1.8	nt	nt	nt
CCCCn1c(=O)c(C(=O)Nc2ccccc2)c(O)c2ccccc21	2.0	-0.4	-0.2	7.1*	1.1	nt	nt	LXR ag=-0.1;hcDAF12 ag=7.6*
Cc1ccc2c(c1N)C(=O)c1ccccc1C2=O	15.9*	0.8	5.3*	3.7	1.4	10.7*	5.8*	hgDAF12 ag=13.2*;LXRb DAF12 ctr=0.5
CC/C(=N\NC(=O)c1ccccc1Cl)c1c(O)n(C2CCCCC2)c(=O)[nH]c1=O	6.9	-0.9	2.9	-0.5	0.2	nt	nt
COc1ccc(CNCC(=O)N2CCC3(CC2)OCCO3)cc1	4.7	-1.4	0.0	-1.1	0.2	nt	nt
COc1ccc(-c2cc(=NCCC(=O)O)c3cc(C)ccc3o2)cc1	23.5*	-0.7	7.0*	6.5*	1.9	12.6*	8.8*	hgDAF12 ag=10.5*;LXRb DAF12 ctr=0.5
C=C[C@@H]1C2=CCOC(=O)C2=CO[C@H]1O[C@@H]1O[C@H](CO)[C@@H](O)[C@H](O)[C@H]1O	0.5	-1.1	-0.2	-1.9	0.4	nt	nt
Clc1ccccc1Nc1ncnc(-n2cccc2)n1	13.0*	0.7	1.7	10.7*	3.4	nt	nt	LXR ag=1.1;hcDAF12 ag=9.2*
COP(=O)(NC(C)=O)SC (configuration not stated)	-1.7	-1.0	0.3	1.2	-1.6	nt	nt
CC12Cc3cn[nH]c3C=C1CCC1C2CCC2(C)C1CCC2(C)O (configuration not stated)	1.4	-1.1	0.4	-1.0	-0.4	nt	nt
OC(CN1CCCCC1)c1c[nH]c2ccccc12 (configuration not stated)	-0.1	-0.2	-0.3	8.0*	2.1	nt	nt	LXR ag=-0.3;hcDAF12 ag=4.4
Cc1cccc(N=Nc2ccc(N(C)C)cc2)c1	12.8*	1.0*	2.5	8.7*	1.3	nt	nt	LXR ag=1.8;hcDAF12 ag=5.4
Cc1cc(OCC(=O)N2CCCN(C)CC2)ccc1Cl	2.5	-0.4	5.2*	-0.3	-0.1	2.8	0.5
O=C(NC1CCCCC1)N1Cc2cc(Br)ccc2-n2nncc2C1	0.9	-1.0	1.6	-2.2	nt	nt	nt
SMILES	hgDAF-12 ag	ssDAF12 agonist	DAX1 inh-1	hcDAF12 agonist	DAX1 inh-2	DAX1 inh confirm	SF1 AF2mut Luc	others
COc1ccc(-c2cc(=Nc3ccccc3)c3cc(C)ccc3o2)cc1	21.8*	0.1	5.1*	7.3*	-0.8	6.1*	4.3*	LXR ag=0.2;hcDAF12 ag=0.5;hgDAF12 ag=18.3*;LXRb DAF12 ctr=0.8
CN(C)C(=O)Oc1ccc(-c2cn3cc(Cl)ccc3n2)cc1	16.8*	0.7	6.1*	7.8*	-0.6	15.7*	6.3*	LXR ag=1.1;hcDAF12 ag=3.7;hgDAF12 ag=14.9*;LXRb DAF12 ctr=0.9
CCc1c(-c2ccccc2)nc2ccccc2c1C(=O)N1CCC2(CC1)OCCO2	-2.3	-1.3	0.1	1.6	-0.3	nt	nt
O=C(c1cc2cc(Cl)ccc2[nH]1)N1CCC2(CC1)OCCO2	5.5	0.6	4.6*	6.4*	0.5	3.4	3.8*
CCOC(=O)[C@]12Cc3c(cc(OC)c(OC)c3OC)[C@H]1N(C(C)C)C(=O)c1ccccc12	-1.1	-0.9	5.5*	0.4	nt	4.6*	6.4*
CCOC(=O)CNC(=O)N1Cc2cc(Br)ccc2-n2nncc2C1	2.8	-0.7	-0.3	0.1	nt	nt	nt
O=C(c1ccccc1)N1Cc2cc(Br)ccc2-n2nncc2C1	0.0	-0.9	-0.4	0.1	nt	nt	nt
CC12CCC3c4ccc(OC(=O)N(CCCl)CCCl)cc4CCC3C1CCC2O (configuration not stated)	1.0	-1.4	-1.2	-1.9	-1.4	nt	nt
C[C@H]1CCCC(=O)CCC/C=C/c2cc(O)cc(O)c2C(=O)O1	-7.0	-2.3	-1.2	-4.0	0.9	nt	nt
CCN1CCN(S(=O)(=O)c2ccc(Cl)c(C(=O)Nc3ccc(C(=O)N(CC)CC)cc3)c2)CC1	-2.6	-1.4	-5.4	-2.6	-1.0	nt	nt
O=C(c1cc2cc3ccc(Cl)cc3nc2o1)N1CCC2(CC1)OCCO2	-1.2	-0.3	-0.5	-0.4	0.5	nt	nt
